The nature of assay [1]: blockers of polyQ-driven CASP3 activation – cell-based (AID 1583). Particulars: polyglutamine-induced caspase-3 activation, cell assay; stronger effect = higher value;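 tested at 10 µM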.
Assay [2] is described as follows: yeast 75Q aggregation reduction – 75Q-TubU reporter (AID 1593). Particulars: Yeast 75Q polyglutamine aggregation reporter.
The nature of assay [3]: restoration of touch response, mutant HTT neurons – whole organism, C. elegans mechanosensory neurons, N-terminal huntingtin (AID 1599). Particulars: C. elegans polyQ-huntingtin mechanosensory neurons, stronger effect = higher value.
Assay [4] is described as follows: blockers of cytochrome c efflux from mitochondria – biochemical, purified mitochondria (AID 1603).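 Also: mouse liver mitochondria challenged with calcium chloride; signal normalized to the plate average as 100%.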 Particulars: stronger effect = lower value.
Assay [5] is described as follows: polyglutamine aggregate formation blockers (AID 1604). As to conditions: polyglutamine-induced protein aggregation inhibition assay; stronger effect = higher value; tested at 2.5 µM.
A short description of assay [6]: glutamate transport activators, MN-1 cells, MN-1 cell line (AID 1612).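 Also: tested at 1 µM final; 0% = mean of DMSO vehicle wells on each plate; positive means more glutamate uptake than control and negative means less.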 As to conditions: MN-1 motor neuron cells, stronger effect = higher value.
Assay [7] can be described thus: GFP-Q80 aggregate reduction, neuronal-like cells, cell-based, NGF-treated PC12, GFPQ80 (AID 1614).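 Also: lower means fewer inclusions and 0 means no inclusions at all.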 As to conditions: PC12 NGF-treated GFP-polyQ80 inclusion reduction.
The nature of assay [8]: 75Q-TubH aggregate inhibition, S. cerevisiae, yeast (AID 1616). As to conditions: S. cerevisiae 75Q-TubH polyglutamine aggregation suppression; stronger effect = higher value.
Assay [9] is described as follows: P. berghei load reduction in hepatocytes – cell-based, HepG2, luciferase luminescence, HepG2 viability, primary screen (AID 624349).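 Also: 100% = mean of DMSO negative control wells on the same plate.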 Particulars: P. berghei liver stage in HepG2, luciferase luminescence, concentration not given here; parasite load remaining: stronger effect = lower value; viability: measured here: HepG2 viability without parasites.
Assay [10] can be described thus: EMT-state selective cytotoxicity in co-culture – imaging, PC-3E GFP, TEM4-18 mCherry, primary screen (AID 1345086;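 active = compounds killing one labelled cell type while sparing the other, by normalised counts and ratio limits, not self-fluorescent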;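 as to all read-outs here: cells exposed to compound for 72 h before imaging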;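 as to red/green cell ratio (normalised): normalised mesenchymal count divided by normalised epithelial count so high means epithelial killing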). Particulars: PC-3E GFP / TEM4-18 mCherry co-culture, imaging cell counts, at 1 µM; for red/green cell ratio (normalised): actives lie on both sides, counts scaled to control wells, 1 = unselective.
The nature of assay [11]: viability loss with induced miR-34 in A549 – imaging, A549 dox-inducible miR-34, nuclei and caspase counts, primary screen (AID 1347080;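 active = compounds whose cell count with miR-34 switched on is under 0.7 times the count with it off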). As to conditions: A549 miR-34 inducible, Hoechst nuclei count, 48 h.
Where [12] appears, read: measured here: epithelial PC-3E GFP cell survival.
The mark [13] stands for this setting: measured here: mesenchymal TEM4-18 mCherry cell survival.
Where [14] appears, read: stronger effect = lower value, cell number ratio, induced over uninduced.
Setting [15] is: measured here: relative caspase fold change +Dox/-Dox.
[16] abbreviates: measured here: total cells with miR-34 induction, stronger effect = lower value.
Setting [17] is: measured here: total cells without miR-34 induction.

The structures appear in SMILES notation. Values joined by “and” are separate entries in the source; they are usually repeats but may differ in a detail not shown here. Identical values can stand only once. For some of these results: Measured potencies and affinities stand elsewhere. Active and inactive are the calls of the source. Rule as the data show it, unless noted: active = parasite load remaining mostly below about 12% (no sharp cut-off); inactive = mostly above about 10%.

Regarding `C[C@]12CCC3c4ccc(O)cc4CCC3C1C[C@@H](O)[C@@H]2O` (stereo partly specified), the inhibition in [1] is -10.9%. Moreover, the score in [2] was found to be 0.64. The same compound had a rescue above control in assay [3] of 0.35. Moreover, the cytochrome c release ratio in assay [4] amounted to 0.85. In [5], this compound returned an inhibition of aggregation of 84.5%. Further, the glutamate uptake change in [6] was -5.15%. Further, the inclusion score in assay [7] amounted to 2. In assay [8], this compound gave an aggregation suppression score of 0.718. In assay [9], the parasite load remaining was 84.5% (inactive) and 67.1% (inactive). Besides, in [9], the viability was 72.3% and 96.2%. Also, the red/green cell ratio (normalised) in [10] was 0.95 (inactive). Besides, the results for the normalised cell number in assay [10] (setting [12]) and in assay [10] (setting [13]) were 1 and 0.95, respectively. For the same compound, the fold change in [11] (setting [14]) is 0.868 (inactive); in assay [11] (setting [15]), 1.18. Also, the cell count in [11] (setting [16]) was 11100; in assay [11] (setting [17]) it was 12800.

Turning to `CO/N=C(/C(=O)NC1C(=O)N2C(C(=O)O)=C(COC(N)=O)CSC12)c1ccco1` (stereo unspecified), the inhibition in [1] was determined as 8.13%. Also, in assay [2], the score worked out at 1.48. Besides, in assay [3], the rescue above control was -9.55. Also, the cytochrome c release ratio in assay [4] is 1.1. This compound showed an inhibition of aggregation in assay [5] of 28.8%. The glutamate uptake change in assay [6] was 14.5%. Besides, the inclusion score in assay [7] turned out to be 2. Besides, the aggregation suppression score in assay [8] came to 1.29. Besides, the parasite load remaining in assay [9] is 180% (inactive) and 36.7% (inactive). Further, the viability in assay [9] is 72.5% and 86.1%. Moreover, in assay [10], the red/green cell ratio (normalised) is 0.94 (inactive). The normalised cell number in [10] (setting [12]) was 1.04; in assay [10] (setting [13]), 0.97. Besides, the fold change is 0.899 (inactive) in assay [11] (setting [14]) and 3.3 in [11] (setting [15]). The cell count in [11] (setting [16]) amounted to 11600; in assay [11] (setting [17]), 12900.

For `C=C[C@@]1(C)CC(=O)[C@@]2(O)[C@](C)(O1)[C@@H](OC(C)=O)[C@@H](O)C1C(C)(C)CC[C@H](O)[C@@]12C` (stereo partly specified), in assay [1], the inhibition was 4.06%. Further, the score in assay [2] was 1.39. In assay [3], this compound had a rescue above control of 0.33. In addition, the cytochrome c release ratio in [4] is 0.91. For the same compound, in [5], the inhibition of aggregation was determined as 15.4%. The glutamate uptake change in [6] turned out to be 15.8%. The inclusion score in [7] stood at 1. The same compound showed an aggregation suppression score in [8] of 1.2. The parasite load remaining in assay [9] is 150% (inactive) and 45.5% (inactive). The viability in assay [9] is 93.3% and 96.7%. The red/green cell ratio (normalised) in [10] is 1 (inactive). Further, the normalised cell number in [10] (setting [12]) was found to be 1.25; in assay [10] (setting [13]) it was 1.26. Further, the fold change is 0.888 (inactive) in [11] (setting [14]) and 3.59 in assay [11] (setting [15]). The cell count came to 11900 in assay [11] (setting [16]) and 13400 in assay [11] (setting [17]).

On to `C#C[C@]1(O)CCC2C3CCC4=Cc5oncc5C[C@]4(C)C3CC[C@@]21C` (stereo partly specified), for which the inhibition in [1] stood at 10.9%. In addition, the score in assay [2] came to 1.04. The compound also gave a rescue above control in [3] of 5.61. In addition, in [4], the cytochrome c release ratio is 1.19. In assay [5], this compound displayed an inhibition of aggregation of 69.1%. For the same compound, the glutamate uptake change in assay [6] was -6.15%. The compound further showed an aggregation suppression score in assay [8] of 0.874. Also, in [9], the parasite load remaining is 83.8% (inactive) and 19.9% (inactive). For the same compound, the viability in [9] is 69% and 89.7%. Also, the red/green cell ratio (normalised) in assay [10] was 1.05 (inactive). The normalised cell number in assay [10] (setting [12]) is 1.19; in [10] (setting [13]), 1.26. Besides, the figures for the fold change in [11] (setting [14]) and in [11] (setting [15]) were 0.952 (inactive) and 2.2, respectively. The cell count in [11] (setting [16]) stood at 9590; in assay [11] (setting [17]), 10100.

For the compound `COc1cc(NS(C)(=O)=O)ccc1Cc1c2ccccc2nc2ccccc12`, the parasite load remaining in [9] is 41.6% (inactive). For the same compound, in [9], the viability was found to be 143%. The red/green cell ratio (normalised) in [10] was 0.96 (inactive). The normalised cell number in [10] (setting [12]) is 0.32; in [10] (setting [13]), 0.31. The values for the fold change in [11] (setting [14]) and in assay [11] (setting [15]) were 0.911 (inactive) and 3.12, respectively. The cell count in [11] (setting [16]) came out at 3640; in assay [11] (setting [17]) it was 4000.

What is called inhibition is the change of the read-out against control, counted positive when it falls. Broadly, the viability is a read-out of living cells in per cent, often relative to untreated cells.

The record behind these values is PubChem BioAssay.
